Data published in PubChem BioAssay AID489028 (Sanford-Burnham Center for Chemical Genomics, 2010).
About 5,600 (56%) of roughly 10,000 compounds were called active. Cut-off read from the data, not from the text of the source: active = inhibition above about 40%; inactive = the rest. So high a share suggests a set chosen from earlier hits. The list is a sample of the results.

Biological target: Protein Mdm4 (Homo sapiens) + E3 ubiquitin-protein ligase Mdm2 (Homo sapiens) (UniProt O15151+Q00987)
Assay: Mdm2-MdmX complex disruptors, retested hits, confirmation, luminescence, single concentration (AID 489028)
Details: Mdm2-MdmX binding, luminescent assay; at 8 µM; stronger effect = higher value

Protein Mdm4 (Homo sapiens) + E3 ubiquitin-protein ligase Mdm2 (Homo sapiens), sequence (O15151 whole entry, looked up): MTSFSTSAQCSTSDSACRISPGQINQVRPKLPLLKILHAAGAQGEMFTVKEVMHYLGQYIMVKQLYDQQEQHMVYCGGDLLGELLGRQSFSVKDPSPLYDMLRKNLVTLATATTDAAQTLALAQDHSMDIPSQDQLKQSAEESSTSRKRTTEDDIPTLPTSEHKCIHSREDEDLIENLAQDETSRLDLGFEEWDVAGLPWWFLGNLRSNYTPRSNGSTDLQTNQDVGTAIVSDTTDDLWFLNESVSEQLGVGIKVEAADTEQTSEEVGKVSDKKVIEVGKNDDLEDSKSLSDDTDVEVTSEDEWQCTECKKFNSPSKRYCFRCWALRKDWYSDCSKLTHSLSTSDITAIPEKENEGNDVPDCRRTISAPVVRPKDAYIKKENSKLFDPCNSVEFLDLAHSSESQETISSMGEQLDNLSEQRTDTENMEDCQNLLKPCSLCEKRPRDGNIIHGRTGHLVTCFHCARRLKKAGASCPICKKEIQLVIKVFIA
Protein Mdm4 (Homo sapiens) + E3 ubiquitin-protein ligase Mdm2 (Homo sapiens), sequence (Q00987 whole entry, looked up): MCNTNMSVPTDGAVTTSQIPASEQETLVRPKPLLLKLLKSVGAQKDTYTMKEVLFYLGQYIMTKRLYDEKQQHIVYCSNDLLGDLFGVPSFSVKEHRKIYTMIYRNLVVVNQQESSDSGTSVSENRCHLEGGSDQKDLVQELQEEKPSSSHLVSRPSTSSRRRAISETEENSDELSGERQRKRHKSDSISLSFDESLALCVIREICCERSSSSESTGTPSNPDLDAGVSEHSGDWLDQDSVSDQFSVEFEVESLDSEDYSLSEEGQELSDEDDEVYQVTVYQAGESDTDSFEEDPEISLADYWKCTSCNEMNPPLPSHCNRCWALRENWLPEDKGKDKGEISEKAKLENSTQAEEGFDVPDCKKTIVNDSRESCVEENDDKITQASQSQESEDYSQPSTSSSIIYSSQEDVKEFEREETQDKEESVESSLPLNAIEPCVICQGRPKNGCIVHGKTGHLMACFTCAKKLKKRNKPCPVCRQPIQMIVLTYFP

Compound	inhibition
CNCC(O)c1cc(F)c(OCc2ccccc2)c(OCc2ccccc2)c1F (stereo not drawn)	17.8% (inactive)
Cc1cc2ccccn2c1C(C[N+](=O)[O-])c1c(F)cccc1Cl (stereo not drawn)	99.1% (active)
O=C1C2(Cl)C3(Cl)C4(Cl)C(Cl)(Cl)C5(Cl)C3(Cl)C1(Cl)C5(Cl)C24Cl (stereo not drawn)	49.5% (active)
COC(=O)C1=C(c2ccc(F)cc2OCc2ccccc2)C[C@@H]2CC[C@H]1N2C(=O)NCc1ccc(Cl)cc1	31.1% (inactive)
CC1(C)Cc2c(C#N)c(N3CCNCC3)nc(-c3ccco3)c2CS1	24.1% (inactive)
COC(=O)C1=C(c2ccc(F)cc2OCc2ccccc2)C[C@@H]2CC[C@H]1N2C(=O)NCc1ccc2[nH]ccc2c1	18.9% (inactive)
O=C(c1cc2nc(-c3ccccc3)cc(-c3ccccc3)n2n1)N1CCC2(CC1)OCCO2	16.3% (inactive)
N#CC1=C(N)Oc2c(c(=O)oc3ccccc23)C1c1ccccc1OC(=O)c1cccs1 (stereo not drawn)	15.1% (inactive)
O=c1c2ccccc2nc(/C=C/c2ccc(F)cc2)n1-c1ccccc1O	31% (inactive)
CNC(=O)O/N=C(\N)Cc1csc2ccc(Cl)cc12	90.3% (active)
CNC(=O)O/N=C(\N)Cc1csc2ccccc12	52.6% (active)
O=Cc1cn(Cc2ccc(F)cc2Cl)c2ccccc12	28% (inactive)
CCCCCn1c(=O)c(C(=O)NCc2ccccc2)c(O)c2ccccc21	5.2% (inactive)
CC(Cc1ccccc1)NCCC(c1ccccc1)c1ccccc1 (stereo not drawn)	19.1% (inactive)
CCOc1ccc(-c2cc(C)[n+](CCN(CC)CC)c(-c3ccc(OCC)cc3)c2)cc1	84.5% (active)
CCCCC(=O)N/N=C/c1c(O)n(CCC2=CCCCC2)c(=O)[nH]c1=O	20.9% (inactive)
O=C1NC(=O)N(CCc2ccc(F)cc2)C(=O)/C1=C/C=C/c1ccccc1	57.2% (active)
CCCCCCCCCCCCn1ccc(=N)cc1	98.3% (active)
